Hits are enriched below; roughly 9.5% of the tested compounds scored in any of these assays.
NS1 function inh: qHTS Assay for Inhibitors of Influenza NS1 Protein Function; Potency, µM (doses to about 46.1 µM); 0.4% of 270,000 active; AID 2326, 2010; calls by dose curve; further: actives are rising curves; nearly all actives have a fitted effect of over 50% in size
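Recovery from NS1-induced slow growth read by OD600 in budding yeast switched to galactose assay medium (pH 6.0, -URA) at 1:100 dilution. Compound 23 nl per well; the matching strain lacking NS1 serves as control.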
SARS PLpro yeast: qHTS of Yeast-based Assay for SARS-CoV PLP | S. cerevisiae expressing SARS-CoV PLpro, growth rescue | Potency, µM (series often up to 32.9 µM), actives largely listed as activators | 0.19% of 330,000 active | AID 485353, 2010; calls by dose curve; further: nearly all actives have a fitted effect of over 55% in size
Pf growth 48h: Primary qHTS for delayed death inhibitors of the malarial parasite plastid, 48 hour incubation. 5.9% of 310,000 active. P. falciparum luciferase growth in erythrocytes, 48 h. Potency, µM (series often up to 28.7 µM), most hits filed as inhibitors
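Compounds are pin-transferred into medium, infected erythrocytes (2% hematocrit, 0.1% parasitemia final) are added, and plates sit one parasite generation at 37 C in 5% CO2. Detection reagent is then added and luminescence measured.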
RE007 growth inh: qHTS Assay for Inhibitors of the HIV-1 protein Vpr | 0.21% of 360,000 active | S. pombe RE007 Vpr strain, BacTiter-Glo ATP luminescence, 24 h | Potency, µM (doses to about 92.2 µM), actives largely listed as inhibitors | AID 651644, 2012; active means well fitted falling curve with a large enough effect; inconclusive means small, poorly fitted or top-dose-only effect; inactive means no such curve, though single readings can be large or run the other way; further: nearly all actives have a fitted effect of over 50% in size
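Fission yeast strain RE007, carrying one chromosomally integrated HIV-1 vpr copy, was seeded at OD 0.01 in PMG+AL medium with 23 nL pinned compound. After 24 h at 30 °C and 99% humidity, viability was read by BacTiter-Glo luminescence.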
Pf growth 96h: Primary qHTS for delayed death inhibitors of the malarial parasite plastid, 96 hour incubation. 6.9% of 320,000 active. Potency, µM (top dose mostly 28.7 µM), usual class: inhibitors. P. falciparum luciferase reporter growth, 96 h
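P. falciparum expressing integrated firefly luciferase grown in erythrocytes (2% hematocrit, 0.05% parasitemia final) with compounds for 96 hours at 37 C, 5% CO2. Growth inhibition read as loss of luminescence after adding luciferase detection reagent.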
Of the large screens only hits and unclear results are named; the others gave an inactive call. Unless noted, the call rests on the fitted dose curve; in most records, active means well fitted inhibition curve with a large enough effect; inconclusive means small, poorly fitted or top-dose-only effect, or another doubt; inactive means no such curve, though single readings can be large or run the other way.

Cc1ccccc1-c1cc(C(=O)NCC2CC2)nn1CC1CC(c2cccc([N+](=O)[O-])c2)=NO1 (configuration not stated)	Pf growth 48h 5.22µM, Pf growth 96h 2.62µM (no result: NS1 function inh)
O=C(Cn1ncc(Cl)c(Cl)c1=O)N1CCN(S(=O)(=O)c2ccc3ccccc3c2)CC1	Pf growth 96h inconclusive
CN(Cc1nccn1C)C(=O)c1cc(COc2cccc(C(F)(F)F)c2)on1	Pf growth 96h 9.3µM
CC(C)OC(=O)C(C(=O)OC(C)C)=C1SC=CS1	none (no result: NS1 function inh, SARS PLpro yeast, RE007 growth inh)
O=C(Nc1ccc(NC(=O)c2cccs2)cc1)c1cccs1	none
CC(C)C(C)(C#N)NC(=O)CSc1nc2scc(-c3ccc(F)cc3)c2c(=O)n1Cc1ccccc1 (configuration not stated)	NS1 function inh inconclusive, Pf growth 48h 9.3µM, Pf growth 96h 4.7µM
OCCC1CN(Cc2ccc3cc(Cl)ccc3n2)CCN1Cc1ccsc1 (configuration not stated)	Pf growth 48h inconclusive, Pf growth 96h 5.2µM
CCC(C)Sc1nc2c(c(=O)[nH]c(=O)n2C)n1Cc1ccc(Cl)cc1 (configuration not stated)	Pf growth 48h 10µM (no result: Pf growth 96h)
CCC(NC(=S)NCc1ccc(F)cc1)c1ccc(C)cc1 (configuration not stated)	SARS PLpro yeast inconclusive, Pf growth 48h 9.28µM, Pf growth 96h 10.4µM
Cc1cc2ncn(C3CC(=O)N(Cc4ccc(N5CCCC5=O)cc4)C3=O)c2cc1C (configuration not stated)	Pf growth 96h 8.28µM
CCC1(c2ccccc2)NC(=O)N(CC(=O)Nc2cc(S(=O)(=O)N3CCOCC3)ccc2OC(C)C)C1=O (configuration not stated)	Pf growth 48h 12µM, Pf growth 96h inconclusive (no result: NS1 function inh)
CC(Nc1ccc(Br)cc1)C(=O)N/N=C/c1ccccc1OCc1ccccc1 (configuration not stated)	none (no result: Pf growth 48h)
CC(CNC(=O)CN1C(=O)COc2ccc(S(=O)(=O)N3CCCCC3)cc21)c1ccccc1 (configuration not stated)	none
CC(C)CC1Nc2ncnc(N3CCCCC3)c2N(Cc2ccccc2)C1=O (configuration not stated)	Pf growth 48h 12µM, Pf growth 96h inconclusive (no result: NS1 function inh)
CC(C)(C)NC(=O)CSc1nnc(-c2ccncc2)n1Cc1ccccc1	NS1 function inh inconclusive
Cc1ccc(OC(=O)c2cccnc2)cc1	Pf growth 96h 12µM (no result: NS1 function inh)
CC(=O)Nc1sc2c(c1-c1nc3ccccc3s1)CCN(C(C)C)C2	Pf growth 48h 3.7µM, Pf growth 96h 4.1µM
C/C(=N\NC(=S)NC1CCCCC1)c1cccc(Br)c1	Pf growth 48h 1.04µM, Pf growth 96h 0.465µM
CC1CN(C(=O)c2cc(F)c(F)cc2Cl)CC(C)O1 (configuration not stated)	none (no result: SARS PLpro yeast, Pf growth 48h, Pf growth 96h)
CCNC(=S)N1CCC(C(O)(c2ccccc2)c2ccccc2)CC1	Pf growth 96h inconclusive
O=C(N1CCCCC1)C12CC3CC(CC(C3)C1)C2	Pf growth 96h inconclusive
CN(Cc1ccccc1)C(=O)COC(=O)CCC(=O)c1ccc(F)cc1	none (no result: NS1 function inh, Pf growth 48h, Pf growth 96h)
CCCCCCn1nc(C(=O)Nc2nc3c(s2)CCCC3)c2ccccc2c1=O	SARS PLpro yeast inconclusive, Pf growth 48h inconclusive, Pf growth 96h inconclusive
N#C/C(N)=C(/C#N)N=Cc1cccc(Cl)c1	Pf growth 48h inconclusive
COc1ccc2cnn(CCOc3cc(C)ccc3C(C)C)c(=O)c2c1OC	Pf growth 48h inconclusive, Pf growth 96h 10.4µM
CCCC(C(=O)Nc1cccc(S(=O)(=O)N2CCCC2)c1)c1ccccc1 (configuration not stated)	Pf growth 48h inconclusive, Pf growth 96h 10.4µM (no result: NS1 function inh, SARS PLpro yeast)
Cc1ccc(NC(=O)CN(C)C(=O)COC(=O)C2=COCCO2)cc1	Pf growth 48h inconclusive, RE007 growth inh inconclusive (no result: NS1 function inh)
C=CCNC(=O)c1c(CS(=O)(=O)c2ccccc2)noc1C(=O)NCc1ccccc1	none (no result: NS1 function inh)
O=C(O)CCC(=O)N1N=C(c2ccccc2)CC1c1ccc2nccnc2c1 (configuration not stated)	none (no result: RE007 growth inh)
N/C(=N\N=C/c1ccc(F)cc1)N/N=C\c1ccc(F)cc1	Pf growth 48h 0.74µM, Pf growth 96h inconclusive
CC(/C=C/c1ccc(O)cc1)=NNc1ccccc1	none (no result: NS1 function inh, SARS PLpro yeast, Pf growth 48h, Pf growth 96h)
CC(=O)N1CCC(C(=O)Nc2ccc(S(=O)(=O)NCCc3ccccc3)cc2)CC1	Pf growth 96h inconclusive
CCOc1ccccc1C(=O)Nc1nccs1	Pf growth 96h 6.6µM
COc1ccc(CN2CCC(n3nccc3NC(=O)CCOc3ccccc3)CC2)cc1C	SARS PLpro yeast inconclusive, Pf growth 96h inconclusive
COc1cc2oc(-c3ccc(O)cc3)cc(=O)c2c(O)c1OC	Pf growth 96h 10.4µM
C=C(C)Cn1c(=O)c2c(nc3n2CCCN3CCc2ccccc2)n(C)c1=O	Pf growth 48h inconclusive
COC(=O)c1cc(S(=O)(=O)C(C)C)c(S(C)=O)s1 (configuration not stated)	Pf growth 48h inconclusive, Pf growth 96h inconclusive
CCOC(=O)C1=C(C)NC(C)=C(C(=O)OCC)C1C(=O)OCC(=O)NC(C)c1ccccc1 (configuration not stated)	Pf growth 48h inconclusive, Pf growth 96h 13µM (no result: NS1 function inh)
CC(=O)O[C@H]1C[C@@]2(C)[C@@H](C[C@@H](O)[C@H]3[C@@]4(C)CC[C@@H](O)[C@@H](C)[C@@H]4CC[C@@]32C)/C1=C(\CCC=C(C)C)C(=O)O	Pf growth 48h 11.7µM, Pf growth 96h inconclusive (no result: NS1 function inh, SARS PLpro yeast)
CCN(CC)c1ccc(NC(=O)c2ccc(Br)o2)cc1	Pf growth 96h 10µM
O=C(NC1CCN(Cc2ccccc2)CC1)c1ccccc1	none
Cc1cccc2cc(CN(Cc3cccs3)Cc3nnnn3Cc3ccccc3)c(=O)[nH]c12	NS1 function inh inconclusive, Pf growth 48h inconclusive
Cc1cccc2cc(CN(Cc3nnnn3C3CCCC3)C3CCCCC3)c(=O)[nH]c12	none (no result: SARS PLpro yeast, Pf growth 48h, Pf growth 96h)
C#CCOCCOCCOCCNc1nc(N2CCN(C(=O)[C@H](Cc3cc4ccccc4[nH]3)n3cc([C@@H](N)Cc4ccc(O)cc4)nn3)CC2)nc(N2CCN(C(=O)[C@H](Cc3cc4ccccc4[nH]3)n3cc([C@@H](N)CC(C)C)nn3)CC2)n1	Pf growth 48h 13µM, Pf growth 96h 10µM
CN1CC(c2ccccc2)C2(SC(=S)N(Cc3ccco3)C2=O)C12C(=O)Nc1ccccc12 (configuration not stated)	Pf growth 48h 12µM (no result: Pf growth 96h)
CCN(CC)c1ccc(C=Nc2cccc(S(=O)(=O)N3CCOCC3)c2)c(O)c1	none (no result: NS1 function inh, Pf growth 48h, Pf growth 96h)
Cc1c(O)cccc1C(=O)N[C@@H](CSc1ccccc1)[C@H](O)CN1C[C@H]2CCCC[C@H]2C[C@H]1C(=O)NC(C)(C)C	Pf growth 48h 6.57µM, Pf growth 96h inconclusive
Cc1ccc(N2CC(C(=O)N3CCC(C(=O)Nc4nnc(C(C)(C)C)s4)CC3)CC2=O)cc1 (configuration not stated)	Pf growth 48h inconclusive
CCn1nc(C(=O)NCC(c2cccs2)N2CCOCC2)c2ccccc2c1=O (configuration not stated)	Pf growth 48h inconclusive
CC1CCCN(S(=O)(=O)c2ccc(NC(=O)C3CC(=O)N(c4ccccc4)C3)cc2)C1 (configuration not stated)	Pf growth 96h 9.28µM
O=C1CC(N2CCN(Cc3ccc4c(c3)OCO4)CC2)C(=O)N1Cc1ccc(N2CCCC2=O)cc1 (configuration not stated)	Pf growth 48h inconclusive, Pf growth 96h 9.28µM

Assay outcomes deposited in PubChem BioAssay by National Center for Advancing Translational Sciences (NCATS).
